# Measured values as given in PubChem BioAssay (Tox21).
# Values joined by “and” are separate entries in the source; they are usually repeats but may differ in a detail not shown here. Equal entries are not always repeated. Inconclusive results are not listed. Entries that show only a call come without a potency. Active and inactive are the calls of the source. The call rests on the fitted dose curve; in most records, active means well fitted activation curve with a large enough effect in the signal ratio in the repeat runs (not every such curve was filed as active); inconclusive means weak or mixed curves, or effect the other way; inactive means flat fitted curve, though single readings scatter; the % refers to the signal ratio.
# Target: Estrogen receptor beta (Homo sapiens) (UniProt Q92731)
# Test: qHTS assay to identify small molecule agonists of the estrogen receptor beta (ER-beta) signaling pathway (AID 1259377)
# Conditions: ER-beta-UAS-bla HEK293T, beta-lactamase FRET ratio, 16 h; series mostly up to 92.4 µM
# Excerpt: U.S. Tox21 Program National Center for Advancing Translational Sciences [NCATS] NIH Chemical Genomics Center [NCGC] U.S. Environmental Protection Agency [EPA] National Institutes of Environmental Health Sciences [NIEHS] National Toxicology Program [NTP] U.S. Food and Drug Administration [FDA] Tox21 Assay Overview: Estrogen receptor (ER), a nuclear hormone receptor, plays an important role in development, metabolic homeostasis and reproduction. Two subtypes of ER, ER-alpha and ER-beta, have similar expression patterns with some uniqueness in both types. Endocrine disrupting chemicals (EDCs) and their interactions with steroid hormone receptors like ER causes disruption of normal endocrine function. To identify the compounds that activate ER signaling, an ER beta-UAS-bla GripTite cell line (Life technologies, Madison, WI, USA) containing a beta-lactamase reporter gene under the control of an Upstream Activator Sequence (UAS) was used to screen Tox21 10K compound library.
# Tox21 Assay Protocol Summary: ER-beta-UAS-bla HEK293T cells were dispensed at 2,000 cells/5 uL of assay medium containing 2% charcoal stripped FBS per well into black wall/clear-bottom 1536-well plates using a Multidrop Combi (ThermoFisher Scientific, Waltham, MA) dispenser. After the assay plates were incubated at a 37C and 5% CO2 for 6 hr, 23 nL of compounds dissolved in DMSO, positive controls or DMSO only was transferred to the assay plate by a Pintool station (Kalypsys, San Diego, CA). The plates were incubated at 37C and 5% CO2 for 16 hr. Then 1 uL of LiveBLAzerTM B/G FRET substrate was added using a BioRAPTR FRD (Flying Reagent Dispenser, Aurora Discovery, San Diego, CA). After the plates were incubated at room temperature for 2 hours, fluorescence intensity was measured by an Envision plate reader (PerkinElmer, Shelton, CT).
# Potency means the concentration at half of the fitted maximal effect.
# Estrogen receptor beta (Homo sapiens), sequence (Q92731 whole entry, looked up): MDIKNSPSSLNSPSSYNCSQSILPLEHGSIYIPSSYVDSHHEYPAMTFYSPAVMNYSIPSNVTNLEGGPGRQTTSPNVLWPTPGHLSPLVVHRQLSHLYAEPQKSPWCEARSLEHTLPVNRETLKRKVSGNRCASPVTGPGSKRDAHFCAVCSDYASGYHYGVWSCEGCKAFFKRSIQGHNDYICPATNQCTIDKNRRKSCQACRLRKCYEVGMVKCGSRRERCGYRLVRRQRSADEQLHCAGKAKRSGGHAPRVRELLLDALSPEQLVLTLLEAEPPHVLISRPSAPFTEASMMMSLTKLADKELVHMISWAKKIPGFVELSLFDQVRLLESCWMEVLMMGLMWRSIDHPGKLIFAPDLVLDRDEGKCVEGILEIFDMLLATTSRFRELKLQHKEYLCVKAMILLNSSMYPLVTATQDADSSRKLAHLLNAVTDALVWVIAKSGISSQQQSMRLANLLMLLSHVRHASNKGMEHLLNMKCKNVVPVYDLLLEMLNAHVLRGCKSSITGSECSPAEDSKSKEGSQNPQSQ
row,Structure (SMILES),Potency
1,Cc1ccc2c(Br)cc(Br)c(O)c2n1,inactive
2,CCCCCCCCOc1ccc(C(=O)O)cc1,inactive
3,O=c1cc(-c2ccccc2)oc2ccc3ccccc3c12,inactive
4,CCCCN(CCN(CCCC)C(=O)N1CCOCC1)C(=O)N1CCOCC1,inactive
5,CCC(OCCCOC)OC(C)=O (stereo not given),inactive
6,CC(C)=CCC/C(C)=C/CC/C(C)=C/C(=O)OCC(=O)[C@@]1(O)CC[C@H]2[C@@H]3CCC4=CC(=O)C=C[C@]4(C)[C@H]3[C@@H](O)C[C@@]21C,inactive
7,CC(C)(O)c1ccc(CNC(=O)c2cccnc2Oc2ccc3nonc3c2)cc1,inactive
8,C[C@]12CC[C@@H]3c4ccc(O)cc4CC[C@H]3[C@@H]1CC[C@@H]2OC(=O)CCC1CCCC1,2.2 nM (active) and 2.7 nM (active)
9,Nc1cccc2c1CN(C1CCC(=O)NC1=O)C2=O (stereo not given),inactive
10,CC(=O)c1ccc([N+](=O)[O-])cc1,inactive
11,C/C=C(/C(=C/C)c1ccc(O)cc1)c1ccc(O)cc1,1.9 nM (active)
12,CC[N+](CC)(CCNC(=O)C(=O)NCC[N+](CC)(CC)Cc1ccccc1Cl)Cc1ccccc1Cl,inactive
13,Nc1ncnc2c1ncn2[C@H]1CC[C@@H](CO)O1,inactive
14,CCOc1cccc(-n2cc(C(=O)N3CCN(c4cc(C(=O)O)c5ccccc5c4)CC3)nc2-c2ccc(C)cc2)c1,inactive
15,CCCCCCC(C)(C)C(=O)O,inactive
16,O[C@@H]1CO[C@H]2[C@@H]1OC[C@@H]2O,inactive
17,CCCC(C(=O)OCCN(CC)CC)(c1ccccc1)c1ccccc1,inactive
18,C=CC(=O)OCC1CC2CC1C1CCC(COC(=O)C=C)C21 (stereo not given),inactive
19,CN1C(C(=O)Nc2ccccn2)=C(O)c2sccc2S1(=O)=O,inactive
20,O=C(O)CCC(=O)C(=O)O,inactive

row,Structure (SMILES),Potency
1,OC1(c2ccccc2)CCNCC1,inactive
2,CCCCCCCCCCC(=O)O,inactive
3,CCC1NC(=O)c2cc(S(N)(=O)=O)c(Cl)cc2N1 (stereo not given),inactive
4,CCCCN(CCCC)C(C(N)=O)c1ccc(OC)cc1 (stereo not given),inactive
5,CC(=O)OCC[N+](C)(C)C,inactive
6,CCOC(=O)c1ccc(C#Cc2ccc3c(c2)C(C)(C)CCS3)nc1,inactive
7,CCOc1ccc(Cc2nccc3cc(OCC)c(OCC)cc23)cc1OCC,inactive
8,O=C1CCCCCCCCCCOCCCCO1,inactive
9,CC(=O)c1cc2ccccc2s1,inactive
10,CC(=O)OCCN(CCOC(C)=O)c1ccc(N=Nc2ccc([N+](=O)[O-])cc2C#N)cc1,inactive
11,CCOC(=O)C1=C(C)NC(C)=C(C(=O)OC)C1c1cccc(Cl)c1Cl (stereo not given),inactive
12,CCCCOc1ccc(OCCCN2CCOCC2)cc1,inactive
13,O=c1[nH]c2ccc(Cl)cc2o1,inactive
14,Cc1c(C)c2c(c(C)c1OC(=O)CCC(=O)OCCO)CC[C@@](C)(CCC[C@H](C)CCC[C@H](C)CCCC(C)C)O2,inactive
15,C=CC(C)(CCC=C(C)C)OC(=O)CC(C)C (stereo not given),inactive
16,CC(C)Nc1cccnc1N1CCN(C(=O)c2cc3cc(NS(C)(=O)=O)ccc3[nH]2)CC1,inactive
17,CN1CCCN=C1COC(=O)C(O)(c1ccccc1)C1CCCCC1 (stereo not given),inactive
18,CC(CC1c2ccccc2CCc2ccccc21)CN(C)C (stereo not given),inactive
19,COC(=O)[C@H]1[C@H]2C[C@@H]3c4[nH]c5cc(OC)ccc5c4CCN3C[C@H]2C[C@@H](OC(=O)/C=C/c2ccc(O)c(OC)c2)[C@@H]1OC,inactive
20,CC(C)C=O,inactive
